Source: PubChem BioAssay (National Center for Advancing Translational Sciences (NCATS))
KCNH2 WT inh: blocks the wildtype human KCNH2 potassium channel; Q12809; U2OS, BacMam KCNH2, thallium flux FluxOr; hits give low values; activity change, % at 1.84 µM; 340,000 tested, 0.37% active;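 active = maximum activity change below -70%; inconclusive = maximum activity change between -70% and -50%; inactive = maximum activity change above -50%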; note: % is set by controls: 0 for no effect and ±100 for the full control effect
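U2OS cells were transduced with wild-type KCNH2 virus (2.03 x 10^8 / mL) for 4 h at room temperature, then cultured overnight at 37 C. Thallium flux was read with FluxOr dye. Rate constants were normalized to DMSO controls.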
PTAP TSG101 blk: blocks PTAP/TSG101 interaction to inhibit HIV-1 budding; Fluorescence polarization, FITC-PTAP peptide / Tsg101 binding; AID 493005; Potency, µM (top dose mostly 115 µM), for inactives: top-dose activity change, negative = inhibition, usual class: inhibitors; 340,000 tested, under 10 active; active = well fitted inhibition curve with a large enough effect in the main read-out, with a control signal flat, not every such curve was filed as active; inconclusive = small, poorly fitted or top-dose-only effect, or effect the other way, or a change in a side signal; inactive = no such curve, though single readings can be large or run the other way; note: potency is the fitted concentration of half-maximal effect; % of control where 0% means no effect
Target sequence (Q99816 whole entry, looked up): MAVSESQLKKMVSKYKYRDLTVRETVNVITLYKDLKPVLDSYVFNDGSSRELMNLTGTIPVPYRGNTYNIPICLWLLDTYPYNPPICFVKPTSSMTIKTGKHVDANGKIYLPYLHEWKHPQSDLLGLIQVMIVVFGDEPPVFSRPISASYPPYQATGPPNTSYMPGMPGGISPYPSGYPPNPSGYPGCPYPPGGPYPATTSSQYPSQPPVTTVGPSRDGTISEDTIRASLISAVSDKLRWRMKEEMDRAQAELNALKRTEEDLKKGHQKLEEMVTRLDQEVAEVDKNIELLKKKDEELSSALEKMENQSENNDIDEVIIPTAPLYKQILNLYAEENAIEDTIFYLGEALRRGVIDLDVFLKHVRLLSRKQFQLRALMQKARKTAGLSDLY
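FP read-out: FITC-PTAP peptide, 50 nM final, binding Tsg101 binding domain, 10 uM final; 20 min, r.t.; 10 mM HEPES pH 7.5, 0.15 M NaCl, 0.01% Tween 20, 3 mM EDTA, 0.1 mM TCEP.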
Tb PFK block: blocks T. brucei phosphofructokinase. O15648. T. brucei PFK, ADP-Glo luminescence. Potency, µM (series often up to 57.5 µM), for inactives: at the top dose activity, negative = inhibition, hits mostly inhibitors. 330,000 tested, 0.17% active; active = well fitted inhibition curve with a large enough effect; inconclusive = small, poorly fitted or top-dose-only effect, or effect the other way;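 note: potency is the fitted concentration of half-maximal effect; 0% = uninhibited 1x PFK enzyme wells and -100% = no-enzyme wells; nearly all actives have a fitted effect of over 60% in size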
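In TEA buffer at pH 8.0 with 5 mM MgCl2, enzyme (1.25 nM) converted F6P (0.5 mM) and ATP (0.1 mM) for 45 min at room temperature. ADP product was read by luciferase luminescence.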
KCNH2 3.1 inh: blocks the human KCNH2 3.1 channel isoform | 340,000 tested, 0.95% active | AID 720553 | U2OS KCNH2 3.1, thallium flux FluxOr; hits give low values | activity change, % (tested at about 1.8 µM);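 active = maximum activity change below -70%; inconclusive = maximum activity change from -70% to -50%; inactive = maximum activity change above -50%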;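 note: thallium influx rate constant from kinetic fluorescence after stimulation buffer; % is set by controls: 0 for no effect and ±100 for the full control effect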
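U2OS cells transduced with KCNH2 3.1 mutant virus (1.77 x 10^8 /mL, 4 h), plated overnight at 37 C, loaded 45 min with FluxOr dye plus Red40 quencher. Thallium flux rate constant from kinetic reads after stimulation buffer, normalised to controls.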
The depositor's hits bear a star; ? = inconclusive; nt = no result shown. Shown are actives, neighbours in structure and some others; about 1.2% of the full set was active somewhere.

SMILES | KCNH2 WT inh | PTAP TSG101 blk | Tb PFK block | KCNH2 3.1 inh
O=C(NC(=S)Nc1ccc(CN2CCCCC2)cc1)c1cc2ccccc2o1 | 26 | 2% | -11% | -94*
CCN(CC1CCCN(CCc2cccc(F)c2)C1)C(=O)c1ccc(CSC)o1 (stereo not drawn) | -49 | -3% | -1% | -84*
Cc1ccc(S(=O)(=O)N2CCN(C(=O)c3c(-c4ccccc4)noc3C)CC2)c(C)c1 | -8 | -3% | -3% | -3
CCOC(=O)C(C)Sc1nc2c(c(=O)[nH]c(=O)n2C)n1Cc1ccc(Cl)cc1 (stereo not drawn) | ? | -3% | -4% | -91*
COc1cc2c(cc1OC)C(C(=O)Nc1ccc(F)c(Cl)c1)CC(=O)N2 (stereo not drawn) | 2 | -1% | 0% | -110*
O=C(N/N=C/c1cc(Br)ccc1O)C(=O)Nc1ccccc1OC(F)(F)C(F)F | -263* | -3% | -1% | 8
Cc1ccc(S(=O)(=O)c2nnn3c2nc(NC2CCN(Cc4ccccc4)CC2)c2ccccc23)cc1C | -13 | -3% | 2% | -81*
CCCCNC(=O)COC(=O)c1ccccc1F | -131* | -7% | 2% | 9
CC(=O)c1ccc2c(c1)C1C=CCC1C(C(=O)O)N2 (stereo not drawn) | 4 | -4% | 8.5µM* | -9
COc1ccc(CN2CCC(CO)(Cc3cccc(C(F)(F)F)c3)CC2)cc1Cn1cccn1 | -26 | -4% | -9% | -84*
COc1ccc(N(C(=O)c2snc(C(N)=O)c2N)C(C(=O)NC2CCCCC2)c2ccc(C)o2)cc1 (stereo not drawn) | 4 | -4% | 0% | -35
O=C(Nc1ccnn1C1CCN(Cc2cccc(OCCO)c2)CC1)c1cccc(F)c1 | 13 | 0% | -2% | -7
Cc1nn(-c2ccccc2)c(C)c1NC(=O)COc1cc(F)ccc1[N+](=O)[O-] | -1 | -2% | -1% | -16
CCn1nc(C)c(CN2CCC(C(=O)Nc3cccc(-c4cccc(Cl)c4)c3)CC2)c1C | -94* | 1% | -9% | -95*
Cc1ccc(S(=O)(=O)Nc2cccc(C(=O)NC3CCN(Cc4ccccc4)CC3)c2)cc1F | -39 | 0% | -5% | -80*
O=C(NC1CC1)c1cc2cc3ccccc3nc2s1 | -2 | -6% | 1% | 6
O=C(NC(c1ccccc1)c1ccccc1)c1cccc(S(=O)(=O)NCc2ccccc2)c1 | -28 | -2% | 3% | -71*
COc1ccccc1CN1CCCC(C(=O)N(C)Cc2ccccc2)C1 (stereo not drawn) | 1 | -1% | -1% | 16
CCN(CCn1cccn1)C(=O)CCc1nnc(C2(c3ccc(Cl)cc3)CCC2)o1 | -137* | 0% | 3% | -194*
N#CCC(C(=O)c1cccnc1)c1ccccc1 (stereo not drawn) | 51 | nt | nt | 11
CCOC(=O)C1=C(O)/C(=C/c2cn(CC(=O)N3CCCC3)c3ccccc23)SC1=Nc1ccccc1 | -102* | 11% | -4% | -13
Cc1ccc(CNC(=O)CC2(CC3=NS(=O)(=O)c4ccccc4N3)CCCC2)cc1 | 8 | -4% | -4% | -85*
CCn1c(NCc2cc(Br)ccc2NS(=O)(=O)c2ccc(C)cc2)nc2ccccc21 | 5 | -6% | 1% | -82*
COc1ccc(CCNC(=O)CC2(CC3=NS(=O)(=O)c4ccccc4N3)CCCC2)cc1OC | -3 | 18% | 0% | 14
Cc1ccc(S(=O)(=O)N2CCC(C(=O)OC(C)C(=O)NC3CCCCC3C)CC2)cc1C (stereo not drawn) | 2 | -5% | -6% | -2
SMILES | KCNH2 WT inh | PTAP TSG101 blk | Tb PFK block | KCNH2 3.1 inh
O=C(O)Cc1sc(N/N=C\c2ccncc2)nc1-c1ccccc1 | -6 | 3% | 1% | 8
COc1ccc(-n2c(COc3ccc(Cl)cc3)nnc2SCc2ccc(C#N)cc2)cc1 | 4 | -5% | 9% | -79*
O=C(CN1CCN(Cc2ccc(Cl)cc2)CC1)N/N=C/C=C/c1ccccc1[N+](=O)[O-] | -36 | -1% | 12% | -91*
COc1ccc(O)c(CN2CCN(C/C=C/c3ccccc3)CC2)c1 | 34 | -7% | 2% | 6
O=C(COC(=O)C1COc2ccccc2O1)NC(=O)NC1CCCC1 (stereo not drawn) | -198* | -1% | -3% | -143*
COc1ccc(NC(C)=[N+](C)CCNS(=O)(=O)c2ccc(Cl)cc2)cc1Cl | 7 | -3% | -4% | -2
CCC(C)c1ccc(NC(=O)NCCN2CCCCC2)cc1 (stereo not drawn) | 9 | -1% | 0% | -94*
CCN(CC(=O)Nc1ccccc1C(F)(F)F)C(=O)c1ccccc1OCc1ccc(F)cc1 | 5 | 0% | nt | 1
CCN(CCS(=O)(=O)c1ccc(Br)cc1)Cc1nc2ccccc2c(=O)[nH]1 | 11 | 0% | ? | -36
COc1ccccc1/C=C1\Oc2cc(OC(=O)N3CCOCC3)ccc2C1=O | -22 | -14% | 0% | -9
COC(=O)c1cc(OC)c(OC)cc1NC(=O)CN1CCOCC1 | -236* | -6% | -1% | 5
CCOc1ccc(CN2CCN(Cc3cccc4c3OCO4)CC2CCO)cc1 (stereo not drawn) | -1 | -9% | 0% | -23
Nc1nc(CN2CCN(c3ccccn3)CC2)nc(Nc2ccc(F)cc2)n1 | -3 | -1% | 30% | -89*
Cc1ccc(S(=O)(=O)N2CCOCC2)cc1NC(=O)COc1ccccc1Cc1ccccc1 | 1 | -1% | -3% | -7
CCOC(=O)C1CCCN(C(=O)Nc2ccccc2)C1 (stereo not drawn) | 5 | -3% | 3% | -73*
CC(C)COC(=O)C(C#N)c1nc2ccccc2nc1N1CCN(Cc2ccccc2)CC1 (stereo not drawn) | -47 | -6% | -1% | -49
OCC[C@@H]1C[C@@H](O)[C@H](O)[C@@]2(CCc3ccccc3O2)O1 | -169* | -3% | 1% | 5
Cc1c(NC(=O)COc2cccc3c2OC(C)(C)C3)c(=O)n(-c2ccccc2)n1C | -1 | 0% | -5% | -107*
C/C(=N\NC(=O)CSc1nc2ccccc2o1)c1cccc(O)c1 | 5 | -3% | 2% | -116*
CC(C)[C@@]1(c2ccc(Cl)cc2)ON(c2ccccc2C(F)(F)F)C1=O | nt | nt | 2% | nt
OCCOCCNc1ncnc2nc[nH]c12 | -4 | -5% | 0% | -207*
O=C(c1cc(S(=O)(=O)NCc2ccco2)ccc1Br)N1CCOCC1 | 8 | -4% | -4% | -18
CCC(=O)Nc1ccc(NC(=O)CSc2nnnn2-c2ccc3c(c2)OCCO3)cc1 | 4 | 2% | 0% | -4
O=[N+]([O-])c1ccc(N2CCN(C(=S)NC3CCCCC3)CC2)cc1 | -23 | -4% | -6% | -72*
Cc1c(Cl)cccc1-c1ccc(C(=O)N2CCN(c3ccc([N+](=O)[O-])cc3)CC2)o1 | -48 | 1% | 0% | -80*
